In PMC13083723 (Patterns, 2026):
Hit rate of the full screen: of about 5,400 compounds, about 190 (3.5%) showed an effect of 50% or more. For the sample, strong results were picked, then their nearest neighbours and some compounds at random. Starred links: 1 amine or outer side, 2 acyl side, 3 side chain; linkers in the order of their positions; H or OH if unused. Positions of bridges follow the written chain, without caps; N, C: chain ends. Non-standard residues stand in square brackets, D forms with d. Residues, ends and D or L forms follow the SMILES beside them. *: point of attachment. X5 = NC1=N[C@@H](O)C[C@H]([C@H](N[*:1])C(=O)[*:2])N1; ΔAla(Z-3-ureido) = NC(=O)N/C=C(\N)C(=O)O; β3hOrn = NCCC[C@H](N)CC(=O)*; Dap = NC[C@H](N)C(=O)O

Test system: Vero-E6
Test: primary screen, phospholipidosis by LipidTOX staining; higher = more effect of the substance
Details: 10 µM
Summary of the method: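 Single-concentration screen at 10 μM, with DMSO 0.1 v/v % and amiodarone 10 μM as controls. Read-out is LipidTOX Red phospholipid staining, which tolerates aldehyde fixation, in Vero-E6 cells.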

Structure (SMILES) | result_ITMP [%]
C[C@@H]1C[C@H]2[C@@H]3CCC4=CC(=O)C=C[C@]4(C)[C@@]3(Cl)[C@@H](O)C[C@]2(C)[C@@]1(O)C(=O)CCl | 0.3
CCOc1ccc(C(=O)OCCN(CC)CC)cc1 | 0.82
CNCCC=C1c2ccccc2CCc2ccccc21 | 64.4
CCOc1cc2ncc(C#N)c(Nc3ccc(OCc4ccccn4)c(Cl)c3)c2cc1NC(=O)/C=C/CN(C)C | 0.53
CCN(CC)CCCC(C)Nc1c2ccc(Cl)cc2nc2ccc(OC)cc12 (centres unmarked) | 110
O=C([O-])Cc1ccccc1Nc1c(Cl)cccc1Cl | -2.2
CC1(C)S[C@@H]2[C@H](NC(=O)Cc3ccccc3)C(=O)N2[C@H]1C(=O)[O-] | -4.24
COc1ccc(NC(=O)c2ccc(-c3ccc(-c4noc(C)n4)cc3C)cc2)cc1OCCN(C)C | 81.5
CC(C(=O)OC1CC2CCC(C1)N2C)c1ccc(Br)cc1 (centres unmarked) | 20.6
O=C(O)[C@@H]1C[C@@H](C2CCCCC2)CN1C(=O)CP(=O)(O)CCCCc1ccccc1 | -0.11
O=c1[nH]c2ccccc2n1CCCN1CCN(C(c2ccccc2)c2ccccc2)CC1 | 26.4
O=C(NC1CCN(CCc2c[nH]c3ccccc23)CC1)c1ccccc1 | 6.62
NCCC(O)(P(=O)([O-])O)P(=O)([O-])O | -8.19
COc1cc(C(=O)OCCCN2CCCN(CCCOC(=O)c3cc(OC)c(OC)c(OC)c3)CC2)cc(OC)c1OC | 58.7
CN1[C@@H]2CC[C@H]1C[C@@H](OC(=O)c1c[nH]c3ccccc13)C2.CN1[C@@H]2CC[C@H]1C[C@H](OC(=O)c1c[nH]c3ccccc13)C2 | 19.1
CC[C@@H]1C(=O)N(C)c2cnc(Nc3ccc(C(=O)N[C@H]4CC[C@H](N5CCN(CC6CC6)CC5)CC4)cc3OC)nc2N1C(C)C | 81.5
NC[C@@](O)(c1ccc(Cl)cc1)c1ccc(-c2cn[nH]c2)cc1 | 63.1
CCN1CCC(n2cc(CNc3cc(Cl)c4ncc(C#N)c(Nc5ccc(F)c(Cl)c5)c4c3)nn2)CC1 | 9.34
C=CC(=O)Nc1cccc(Oc2nc(Nc3ccc(N4CCN(C)CC4)cc3)ncc2Cl)c1 | 70.5
NC(=O)[C@@H]1CC[C@@H]2CN1C(=O)N2OS(=O)(=O)[O-] | -0.26
CN(C)CC/C=C1/c2ccccc2COc2ccccc21 | 41.1
CC(C)c1ccc2c(c1)CC[C@H]1[C@](C)(CN)CCC[C@]21C | 80.5

Structure (SMILES) | result_ITMP [%]
COc1ccc2[nH]c3nnc(C)c-3c(NCCOCCO)c2c1 | -1.31
Nc1nc(=O)c2c([nH]1)NCC(CNc1ccc(C(=O)N[C@@H](CCC(=O)[O-])C(=O)[O-])cc1)N2C=O (some centres unmarked) | -2.25
C=CC(=O)N1CCCC(n2nc(-c3ccc(Oc4ccccc4)cc3)c3c(N)ncnc32)C1 (centres unmarked) | -4.8
COc1cccc(C(=O)CCN[C@@H](C)[C@H](O)c2ccccc2)c1 | 1.52
Cc1ccc(NC(=O)c2cccc(N(C)C)c2)cc1NC(=O)c1ccc(O)cc1 | -6.05
O=C(NOCCO)c1cc(CN2OCCCC2=O)c(F)c(F)c1Nc1ccc(I)cc1F | -1.3
NCCC[C@H](N)CC(=O)N[C@H]1CNC(=O)[C@H]([C@H]2C[C@H](O)N=C(N)N2)NC(=O)/C(=C/NC(N)=O)NC(=O)[C@H](CO)NC(=O)[C@H](CO)NC1=O (β3hOrn-[Dap]SS[ΔAla(Z-3-ureido)][X5]; lactam 1-C) | -3.72
Cc1ccccc1C(c1ccccc1C)N1C2CCC1CC(O)(c1ccccc1)C2 (centres unmarked) | -2.82
CC1(C)[C@H]2CC[C@@]1(C)[C@H](O)[C@@H]2O | -3.19
CN1CCCC(CC2c3ccccc3Sc3ccccc32)C1 (centres unmarked) | 74.2
O=c1[nH]c2ccccc2c(=O)n1CCCN1CCN(c2ccccc2)CC1 | -3.31
C=C1/C(=C\C=C2/CCC[C@]3(C)[C@@H]([C@H](C)CCCC(O)(C(F)(F)F)C(F)(F)F)CC[C@@H]23)C[C@@H](O)C[C@@H]1O | 0.82
CCCCCCCCCCC(=O)O[C@H]1CC[C@H]2[C@@H]3CCC4=CC(=O)CC[C@]4(C)[C@H]3CC[C@]12C | 0.88
CC(=O)N[C@H]1[C@H]([C@H](O)[C@H](O)CO)OC(C(=O)O)=C[C@@H]1NC(=N)N | -15.8
CCC(=O)O[C@@H]1CC(=O)O[C@H](C)C/C=C/C=C/[C@H](OC(C)=O)[C@H](C)C[C@H](CC=O)[C@H](O[C@@H]2O[C@H](C)[C@@H](O[C@H]3C[C@@](C)(OC(C)=O)[C@@H](OC(=O)CC)[C@H](C)O3)[C@H](N(C)C)[C@H]2O)[C@H]1OC | 7.16
CCCN(CCC)C(=O)C(CCC(=O)[O-])NC(=O)c1ccccc1 (centres unmarked) | -3.27
C[C@]12CCC(=O)C=C1CCC1C2[C@@H](O)C[C@@]2(C)C1CC[C@]2(O)C(=O)COC(=O)CCC(=O)O (some centres unmarked) | -1.39
CC(C)[C@H]1c2ccc(F)cc2CC[C@@]1(CCN(C)CCCc1nc2ccccc2[nH]1)OC(=O)C1CC1 | 68.1
COc1ccc(CCN(C)CCCN2CCc3cc(OC)c(OC)cc3CC2=O)cc1OC | -1.11
CN1CCC(OC(c2ccccc2)c2ccccc2)CC1 | 26.1
CCN(CC)C(=S)[S-] | -6.15
COc1ccc(F)c(F)c1C(=O)c1cnc(NC2CCN(S(C)(=O)=O)CC2)nc1N | 16.3

Structure (SMILES) | result_ITMP [%]
CO[C@@H]1[C@@H](OC(N)=O)[C@@H](O)[C@H](Oc2ccc3c([O-])c(NC(=O)c4ccc(O)c(CC=C(C)C)c4)c(=O)oc3c2C)OC1(C)C | -3.28
C=CCn1c(=O)n([C@@H]2O[C@H](CO)[C@@H](O)[C@H]2O)c2nc(N)nc(O)c21 | -1.06
O=S(=O)([O-])c1cc(I)c(O)c2ncccc12 | -9.09
O=C([O-])c1ccccc1Nc1cc(Cl)ccc1C(=O)[O-] | -3.54
CN1CCC(Nc2ncc3ncnc(Nc4ccc(F)c(Cl)c4)c3n2)CC1 | 76.5
c1ccc(CN(CC2=NCCN2)c2ccccc2)cc1 | 16.9
CN1CC[C@@H]2CN3CCc4cccc(c43)[C@@H]2C1 | 5.83
O=C(O)c1ccc(CN2CCC(CN[C@@H]3C[C@H]3c3ccccc3)CC2)cc1 | -1.25
CN1CCC(COc2cnc(-c3cccc(Cn4nc(-c5cccc(C#N)c5)ccc4=O)c3)nc2)CC1 | 2.15
CC(CN(C)C)CN1c2ccccc2CCc2ccccc21 (centres unmarked) | 34.6
CN1CCCC(n2nc(Cc3ccc(Cl)cc3)c3ccccc3c2=O)CC1 (centres unmarked) | 57.2
C[C@@H]1CC2C3CCC4=CC(=O)C=C[C@]4(C)[C@@]3(F)[C@@H](O)C[C@]2(C)[C@@]1(O)C(=O)COP(=O)([O-])[O-] (some centres unmarked) | -3.97
Cc1cccc(C)c1NC(=O)CN1CCCCCC1 | -0.91
CC(C)Oc1ccc(-c2nc(-c3cccc4c3CC[C@@H]4NCCO)no2)cc1C#N | 39.4
C[C@]12CCC(=O)C[C@@H]1CC[C@@H]1[C@@H]2CC[C@]2(C)C=CC[C@@H]12 | -0.52
C[C@H](N)Cn1ccc2cc(F)c(Cl)cc21 | 50.7
NC(=O)C1CCCc2c1[nH]c1ccc(Cl)cc21 (centres unmarked) | -0.07
CN1CCN(C(=O)CN[C@@H]2C[C@H]2c2ccc(OCc3ccccc3)cc2)CC1 | 87.7
COCCCOc1ccnc(CS(=O)c2nc3ccccc3[n-]2)c1C (centres unmarked) | -0.77
COC(=O)N[C@H](C(=O)N1CCC[C@H]1c1ncc(-c2ccc3c(c2)O[C@@H](c2ccccc2)n2c-3cc3cc(-c4cnc([C@@H]5CCCN5C(=O)[C@@H](NC(=O)OC)C(C)C)[nH]4)ccc32)[nH]1)C(C)C | 3.24
COc1ccc(/C=C\c2cc(OC)c(OC)c(OC)c2)cc1OP(=O)([O-])[O-] | 11.6
Cc1c(CN(C)C(=O)/C=C/C2=CNC3=NC(=O)CCC3=C2)oc2ccccc12 | -2.49

Structure (SMILES) | result_ITMP [%]
CN1CCC(=C2c3ccccc3CC(=O)c3sccc32)CC1 | 29
Cc1ccc2nc(N)nc(O)c2c1Sc1ccncc1 | 3.27
CCOc1cc(C(C)(C)C)ccc1C1=N[C@@](C)(c2ccc(Cl)cc2)[C@@](C)(c2ccc(Cl)cc2)N1C(=O)N1CCN(CCCS(C)(=O)=O)CC1 | 106
Cc1cc(-c2ccccc2)nnc1NCCN1CCOCC1 | -1.84
COc1ccc(CCNCC(O)COc2cccc(C)c2)cc1OC (centres unmarked) | 34.1
Cc1c(Cl)cccc1S(=O)(=O)Nc1nc(NCCc2ccccc2)nc2c1CN(Cc1ccccc1)CC2 | -0.11
N#CCc1ccccc1C#Cc1ccc(CCC(=O)O)c(F)c1 | -8.03
CNCCC(Oc1ccccc1OC)c1ccccc1 (centres unmarked) | 13
C[C@@]12C[C@@]3(O)O[C@@H](O1)[C@]1(COC(=O)c4ccccc4)[C@H]3C[C@@]12O[C@@H]1O[C@H](CO)[C@@H](O)[C@H](O)[C@H]1O | -5.49
Fc1cc(-c2cccc3ncc(-c4cnn(C5CCNCC5)c4)nc23)cc(F)c1CN1CCOCC1 | 73.3
CN1CCC2=C(C1)C(c1ccccc1)c1ccccc12 (centres unmarked) | 6.76
O=C(O)c1ccccc1-c1ccc(C(F)(F)F)cc1 | -4.47
OC(CN1CCNCC1)Cn1c2ccc(Br)cc2c2cc(Br)ccc21 (centres unmarked) | 123
Clc1ccc(C2(c3ccc(-c4cn[nH]c4)cc3)CCNCC2)cc1 | 96.9
CN(C)[C@@H](CCOc1cccc2ccccc12)c1ccccc1 | 43.4
COc1cc(OC2CCN(C)CC2)ccc1Nc1ncc2c(n1)n(C1CCCC1)c(=O)n2C | 37.2
Nc1ccc(S(=O)(=O)[O-])cc1 | -6.57
CN1CCN2c3ccccc3Cc3ccccc3C2C1 (centres unmarked) | 15.9
CC(C)[C@@H]1C(=O)N(S(C)(=O)=O)[C@@H]2CCN(C(=O)/C=C/CN3CCCCC3)[C@H]21 | 0.42
CCN(CC)CCCCNc1ncc2cc(-c3cc(OC)cc(OC)c3)c(NC(=O)NC(C)(C)C)nc2n1 | 90.1
